From PubChem BioAssay
IL1B secr inh = qHTS for Inhibitors of Inflammasome Signaling: IL-1-beta AlphaLISA Primary Screen; activity change, % at 57.5 µM; 360,000 compounds, 4.7% hits; AID 743279, 2014; THP-1 LPS/ATP IL-1B secretion, AlphaLISA, 16 h; hits give low values; in the data active = activity change below about -50%; inconclusive = mostly about -30% to -49%
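Secreted IL-1B measured by AlphaLISA bead assay after 16 h compound exposure of THP-1 cells; compounds (final up to 57.5 uM) added 1 h before LPS (250 ng/mL) and ATP (1.25 mM) stimulation; lower signal means less secretion.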
HepG2 viability = qHTS for Inhibitors of TGF-b: Cytotox Counterscreen; HepG2 CAGA-GFP viability, ATP luminescence, 18 h; Potency, µM (series often up to 46.1 µM), usual class: cytotoxic; 410,000 compounds, 0.76% hits
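HepG2 CAGA-GFP cells (1000/well, DMEM with 1% FBS) received compound, then TGF-beta at 500 pg/mL final, and were incubated 18 hours at 37 degrees C. Viability was read by CellTiter-Glo luminescence. Media-only wells were set as complete cell-killing and DMSO as no toxicity.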
TGFb SMAD3 inh = qHTS for Inhibitors of TGF-b | 410,000 compounds, 1.2% hits | HepG2 CAGA-GFP TGF-b/SMAD3 reporter, GFP fluorescence, 18 h; TGF-beta stimulated, 500 pg/mL final | Potency, µM (top dose mostly 46.1 µM), actives largely listed as inhibitors; note: nearly all actives have a fitted effect of over 65% in size
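Read-out: total well GFP (ex488/em500-530) summed from mean per-cell fluorescence. Cells: HEPG2 CAGA-GFP, 1% FBS DMEM, 18 h at 37 degrees C with 500 pg/mL final TGF-beta. Unstimulated wells served as the full-inhibition control; stimulated DMSO wells = 0%.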
TDP1 cell noCPT = qHTS for Inhibitors of human tyrosyl-DNA phosphodiesterase 1 (TDP1): qHTS in cells in absence of CPT. Potency, µM (top dose mostly 46.2 µM), most hits filed as inhibitors. 420,000 compounds, 15% hits. DT40 Tdp1-/- hTDP1 cells, no CPT, ATP luminescence, 48 h; note: nearly all actives have a fitted effect of over 55% in size
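Growth of hTDP1-complemented DT40 Tdp1-knockout cells is measured by ATP luminescence after at least 48 hr compound exposure at 37 °C, with DMSO substituting for the 20 nM CPT used in the parallel screen.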
TDP1 cell CPT = qHTS for Inhibitors of human tyrosyl-DNA phosphodiesterase 1 (TDP1): qHTS in cells in presence of CPT; chicken DT40 Tdp1-/-;hTDP1 cells + 20 nM CPT, ATP luminescence, 48 h; Potency, µM (titrated, usually from 46.2 µM), hits mostly inhibitors; 420,000 compounds, 12% hits; AID 686979, 2013; note: nearly all actives have a fitted effect of over 55% in size
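Chicken DT40 Tdp1-/- cells complemented with human TDP1, 400 cells/well, exposed to compounds plus 20 nM camptothecin for at least 48 h at 37 C; viability read as ATP content by CellTiter-Glo luminescence.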
S-ASM inh = Inhibitors of Secretory Acid Sphingomyelinase (S-ASM): qHTS. placental ASM, HMU-PC fluorogenic substrate, 60 min. AID 504937, 2011. 340,000 compounds, 0.006% hits. Potency, µM (doses to about 57.5 µM), hits mostly inhibitors
Target sequence (P17405 47-631 limits assumed): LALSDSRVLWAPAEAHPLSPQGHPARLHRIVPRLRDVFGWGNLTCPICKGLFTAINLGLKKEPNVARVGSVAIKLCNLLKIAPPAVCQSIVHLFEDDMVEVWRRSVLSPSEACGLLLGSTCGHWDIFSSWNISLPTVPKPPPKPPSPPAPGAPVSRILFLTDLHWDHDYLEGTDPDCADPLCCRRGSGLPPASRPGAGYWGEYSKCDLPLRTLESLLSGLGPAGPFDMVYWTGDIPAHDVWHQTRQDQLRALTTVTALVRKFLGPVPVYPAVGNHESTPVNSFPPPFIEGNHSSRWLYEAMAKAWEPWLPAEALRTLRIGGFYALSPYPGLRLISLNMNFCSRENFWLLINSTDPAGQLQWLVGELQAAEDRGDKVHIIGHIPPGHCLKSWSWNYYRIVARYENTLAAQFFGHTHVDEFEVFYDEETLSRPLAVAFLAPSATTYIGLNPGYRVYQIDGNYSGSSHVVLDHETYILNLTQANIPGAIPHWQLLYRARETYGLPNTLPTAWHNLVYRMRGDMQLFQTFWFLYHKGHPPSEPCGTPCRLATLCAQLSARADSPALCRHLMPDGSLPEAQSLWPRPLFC
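Human placenta-derived ASM preincubated with compound 10 min at room temperature, then reacted with 9 uM (final) fluorogenic HMU-PC substrate for 60 min at 37 C. Stop solution raises pH to 10; fluorescence read at Ex 386/Em 447 nm.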
Numbers stand for hits; n = inactive; u = inconclusive; x = no result given. Rows were chosen to be rich in hits. Some 19% of all compounds tested hit in one or more screens of this group. Unless noted, calls come from the whole dose curve; as a rule, active = well fitted curve in the direction sought with a large enough effect; inconclusive = small, poorly fitted or top-dose-only effect, or another doubt; inactive = no such curve, though single readings can be large; an effect the other way counts as inactive or inconclusive.

SMILES	IL1B secr inh	HepG2 viability	TGFb SMAD3 inh	TDP1 cell noCPT	TDP1 cell CPT	S-ASM inh
CC(=O)OC(C)(C)/C=C/C(=O)[C@](C)(O)[C@H]1[C@H](O)C[C@@]2(C)[C@@H]3CC=C4[C@H](C[C@H](O)C(=O)C4(C)C)[C@]3(C)C(=O)C[C@]12C	-112	n	2.8µM	0.0073µM	0.046µM	n
CC(=NNC(=S)N1CC2CCC(CC2)C1)c1nccs1	-100.2	n	u	0.0259µM	0.0206µM	n
CCCCCc1nc2ccccc2c(=O)n1-c1ccc(Cl)cc1[N+](=O)[O-]	n	n	u	u	u	n
COc1ccc(CN2Cc3cnnn3-c3ccccc3C2C)cc1 (stereo unspecified)	n	n	n	16µM	u	n
COc1cccc(-n2c(/C=C/c3ccc(O)c(O)c3)nc3ccccc3c2=O)c1	u	n	n	u	n	n
CCc1c(C(=O)OC)ncc2[nH]c3cc(OC)c(OC)cc3c12	x	x	x	6.5µM	8.2µM	x
COc1ccc(-n2c(/C=C/c3ccc4c(c3)OCO4)nc3ccccc3c2=O)cc1	n	n	n	15µM	26µM	n
Cc1ccc2c(c1)C1CN(C)CCC1N2C(=O)c1ccco1 (stereo unspecified)	n	n	n	n	n	n
CC(=O)N(C)CC#CCN1CCCC(CO)C1 (stereo unspecified)	x	n	n	x	x	n
COc1cc(C)c(CNCCc2c[nH]c3ccccc23)cc1C	-71.8	11.2µM	u	7.31µM	8.2µM	n
O=C(C1CCN(S(=O)(=O)c2ccc(Br)s2)CC1)N1CCN(c2cccc(C(F)(F)F)c2)CC1	x	n	n	6.5µM	23µM	x
C(#CCN1CCCC1)CN1CCCC1	n	n	n	n	n	n
CCOc1ccc2c(c1)c(C(C)=O)c(C)n2Cc1ccco1	n	n	n	u	u	n
CC12CCC(=O)C=C1CC(N1CC1)C1C2CCC2(C)C(O)CCC12 (stereo unspecified)	n	n	n	2.59µM	1.84µM	n
COc1ccc(CNC(=O)c2cnn3c(C)c(Cc4ccc(F)cc4)c(C)nc23)cc1	x	n	n	15µM	16µM	x
Cc1ccc(N2CC(C(=O)Nc3cc(S(=O)(=O)N4CCCCC4)ccc3C)CC2=O)cc1 (stereo unspecified)	n	n	n	5.8µM	u	x
Cc1ccc2oc(=O)c(-c3nc4ccc(C)cc4[nH]3)cc2c1	x	n	n	n	u	x
O=c1[nH]c(=S)[nH]c(O)c1/C=C1/C=c2ccccc2=N1	-99.3	n	12.6µM	8.2µM	7.31µM	n
Cc1ccc2c(c1)C1CN(C)CCC1N2C(=O)Cn1cnc2c1c(=O)n(C)c(=O)n2C (stereo unspecified)	n	n	n	n	n	n
CC(C)C[C@@H]1COc2cc(N3CCN(C)CC3)ccc2S(=O)(=O)N1	n	x	x	n	n	x
